Data published in PubChem BioAssay AID1159580 (chemical genetic matrix, 2015).
Hit rate of the full screen: of about 5,500 compounds, about 2,000 (36%) were called active. Inconclusive results (about 18%) are left out. No stated cut-off is given here; in the data, active means normalized growth mostly below about 0.91 (no sharp cut-off); inconclusive means no clear call, values can overlap the other calls; inactive means mostly above about 0.92. The list shows a part of the results.

Assay: chemical genetic growth profiling, strain panel (AID 1159580);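 further: tested at 20 µM; growth read once vehicle control cultures reached saturation at 30 °C; 1 = growth at the plate median or of vehicle wells; lower values mean less growth of the strain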
Settings: growth OD

Measured: normalized growth

COc1cc(NS(=O)(=O)c2ccc(N)cc2)ncn1
inactive: S. cerevisiae deletion strains, locus YJR075W, strain HOC1, active compounds read low 0.984 | S. cerevisiae deletion strains, locus YKL009W, strain mrt4, active compounds read low 0.982 | S. cerevisiae deletion strains, locus YKL068W, active compounds read low 0.986 | S. cerevisiae deletion strains, locus YKL085W, strain MDH1 (second series), active compounds read low 0.991 | S. cerevisiae deletion strains, locus YKL085W, strain MDH1, active compounds read low 0.991 | S. cerevisiae deletion strains, locus YKL160W, strain elf1, active compounds read low 0.98 | S. cerevisiae deletion strains, locus YKL190W, strain CNB1, active compounds read low 0.978 | S. cerevisiae deletion strains, locus YKR001C, strain vps1, active compounds read low 0.986 | S. cerevisiae deletion strains, locus YKR026C, strain gcn3, active compounds read low 0.968 | S. cerevisiae deletion strains, locus YKR091W, strain srl3, active compounds read low 0.99 | S. cerevisiae deletion strains, locus YLL001W, strain dnm1, active compounds read low 0.974 | S. cerevisiae deletion strains, locus YLL026W, active compounds read low 0.985 | S. cerevisiae deletion strains, locus YLL041C, strain sdh2, active compounds read low 0.982 | S. cerevisiae deletion strains, locus YLR027C, strain aat2, active compounds read low 0.988 | S. cerevisiae deletion strains, locus YLR039C, strain RIC1, active compounds read low 1.02 | S. cerevisiae deletion strains, locus YLR058C, strain SHM2, active compounds read low 0.972 | S. cerevisiae deletion strains, locus YLR102C, strain apc9, active compounds read low 0.986 | S. cerevisiae deletion strains, locus YLR113W, strain HOG1, active compounds read low 0.949 | S. cerevisiae deletion strains, locus YLR221C, strain rsa3, active compounds read low 0.985 | S. cerevisiae deletion strains, locus YLR258W, strain gsy2, active compounds read low 0.979 | S. cerevisiae deletion strains, locus YLR262C, strain YPT6 (second series), active compounds read low 0.985 | S. cerevisiae deletion strains, locus YLR262C, strain YPT6, active compounds read low 1.02 | S. cerevisiae deletion strains, locus YLR268W, strain sec22, active compounds read low 0.948 | S. cerevisiae deletion strains, locus YLR320W, strain mms22, active compounds read low 0.979 | S. cerevisiae deletion strains, locus YLR330W, strain CHS5, active compounds read low 0.998 | S. cerevisiae deletion strains, locus YLR342W, strain FKS1 (second series), active compounds read low 1.04 | S. cerevisiae deletion strains, locus YLR342W, strain FKS1, active compounds read low 1.02 | S. cerevisiae deletion strains, locus YLR357W, strain rsc2, active compounds read low 0.93 | S. cerevisiae deletion strains, locus YLR370C, strain arc18, active compounds read low 0.979 | S. cerevisiae deletion strains, locus YLR371W, strain rom2, active compounds read low 0.992 | S. cerevisiae deletion strains, locus YLR384C, strain iki3, active compounds read low 0.974 | S. cerevisiae deletion strains, locus YLR418C, strain cdc73, active compounds read low 0.983 | S. cerevisiae deletion strains, locus YML016C, strain PPZ1, active compounds read low 0.992 | S. cerevisiae deletion strains, locus YML032C, strain rad52, active compounds read low 0.991 | S. cerevisiae deletion strains, locus YML120C, strain ndi1, active compounds read low 1.01 | S. cerevisiae deletion strains, locus YML124C, strain tub3, active compounds read low 0.988 | S. cerevisiae deletion strains, locus YMR058W, strain fet3, active compounds read low 0.993 | S. cerevisiae deletion strains, locus YMR078C, strain ctf18, active compounds read low 0.981 | S. cerevisiae deletion strains, locus YMR125W, strain sto1, active compounds read low 0.963 | S. cerevisiae deletion strains, locus YMR129W, active compounds read low 0.996 | S. cerevisiae deletion strains, locus YMR205C, strain PFK2, active compounds read low 0.992 | S. cerevisiae deletion strains, locus YMR223W, strain ubp8, active compounds read low 0.981 | S. cerevisiae deletion strains, locus YMR231W, strain pep5, active compounds read low 0.975 | S. cerevisiae deletion strains, locus YMR263W, strain SAP30, active compounds read low 0.982 | S. cerevisiae deletion strains, locus YMR307W, strain GAS1, active compounds read low 1.1 | S. cerevisiae deletion strains, locus YNL067W, strain RPL9B, active compounds read low 0.981 | S. cerevisiae deletion strains, locus YNL071W, strain lat1, active compounds read low 0.969 | S. cerevisiae deletion strains, locus YNL153C, strain GIM3, active compounds read low 0.965 | S. cerevisiae deletion strains, locus YNL183C, strain NPR1, active compounds read low 0.933 | S. cerevisiae deletion strains, locus YNL209W, strain ssb2, active compounds read low 0.975 | S. cerevisiae deletion strains, locus YNL233W, strain BNI4, active compounds read low 0.987 | S. cerevisiae deletion strains, locus YNL248C, strain rpa49, active compounds read low 0.931 | S. cerevisiae deletion strains, locus YNL250W, strain rad50, active compounds read low 0.979 | S. cerevisiae deletion strains, locus YNL271C, strain bni1, active compounds read low 0.992 | S. cerevisiae deletion strains, locus YNL298W, strain CLA4, active compounds read low 0.983 | S. cerevisiae deletion strains, locus YNL307C, strain MCK1, active compounds read low 0.979 | S. cerevisiae deletion strains, locus YNL322C, strain KRE1 (second series), active compounds read low 0.955 | S. cerevisiae deletion strains, locus YNL322C, strain KRE1, active compounds read low 0.991 | S. cerevisiae deletion strains, locus YNR049C, strain mso1, active compounds read low 0.979 | S. cerevisiae deletion strains, locus YNR052C, strain pop2, active compounds read low 0.987 | S. cerevisiae deletion strains, locus YOL006C, strain TOP1, active compounds read low 0.965 | S. cerevisiae deletion strains, locus YOL012C, strain htz1 1.08 | S. cerevisiae deletion strains, locus YOL147C, strain pex11, active compounds read low 0.982 | S. cerevisiae deletion strains, locus YOR001W, strain rrp6, active compounds read low 0.998 | S. cerevisiae deletion strains, locus YOR061W, strain CKA2, active compounds read low 0.961 | S. cerevisiae deletion strains, locus YOR069W, strain VPS5, active compounds read low 0.992 | S. cerevisiae deletion strains, locus YOR070C, strain gyp1, active compounds read low 0.984 | S. cerevisiae deletion strains, locus YOR080W, strain dia2, active compounds read low 0.977 | S. cerevisiae deletion strains, locus YOR083W, strain WHI5, active compounds read low 0.989 | S. cerevisiae deletion strains, locus YOR106W, strain vam3, active compounds read low 0.981 | S. cerevisiae deletion strains, locus YOR136W, strain idh2, active compounds read low 0.981 | S. cerevisiae deletion strains, locus YOR144C, strain elg1, active compounds read low 0.982 | S. cerevisiae deletion strains, locus YOR184W, strain ser1, active compounds read low 0.989 | S. cerevisiae deletion strains, locus YOR231W, strain MKK1, active compounds read low 0.97 | S. cerevisiae deletion strains, locus YOR265W, strain rbl2, active compounds read low 0.991 | S. cerevisiae deletion strains, locus YOR270C, strain vph1, active compounds read low 0.95 | S. cerevisiae deletion strains, locus YOR290C, strain snf2, active compounds read low 0.976 | S. cerevisiae deletion strains, locus YOR316C, strain cot1, active compounds read low 0.982 | S. cerevisiae deletion strains, locus YPL051W, strain arl3, active compounds read low 0.981 | S. cerevisiae deletion strains, locus YPL055C, strain LGE1, active compounds read low 0.92 | S. cerevisiae deletion strains, locus YPL078C, strain atp4, active compounds read low 0.988 | S. cerevisiae deletion strains, locus YPL106C, strain sse1, active compounds read low 0.969 | S. cerevisiae deletion strains, locus YPL240C, strain hsp82, active compounds read low 0.997 | S. cerevisiae deletion strains, locus YPL256C, strain CLN2, active compounds read low 0.974 | S. cerevisiae deletion strains, locus YPR119W, strain clb2, active compounds read low 0.982 | S. cerevisiae deletion strains, locus YPR141C, strain kar3, active compounds read low 0.97 | S. cerevisiae deletion strains, locus YPR163C, strain tif3, active compounds read low 0.985 | S. cerevisiae deletion strains, locus YPR167C, strain met16, active compounds read low 0.994 | S. cerevisiae deletion strains, strain wtn01, active compounds read low 0.981 | S. cerevisiae strains, strain wild type, active compounds read low 0.981
